Results as given in the supplement of paper PMC4466140.
± gives the standard deviation of the averaged measurements.

Target: AgAbp1
Experiment: SPOT peptide array binding signal intensity (averaged, normalized) (arbitrary units (background-subtracted, floor 0; scale differs between SH3 domains)); higher = stronger binding of the SH3 domain to the peptide
In short: (§1)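 GST-fused SH3 domains from four yeast species were expressed in E. coli BL21(DE3), purified on glutathione Sepharose and incubated at 10 μg/ml overnight at 4°C in TBS-based blocking buffer on cellulose membranes carrying synthetic 15-mer peptides, with cysteines replaced by serines. Bound protein was detected with anti-GST antibody, an HRP anti-mouse secondary and luminol, then imaged and quantified with Genespotter. Binding signal is the normalized, background-subtracted spot intensity averaged over replicates, in arbitrary units that differ between domains.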

Binder	SPOT peptide array binding signal intensity
VSKLRSPNTPRRLRK	210 ± 71
HPRFVSPRIPSRIVK	258

Target: AgBbc1
Experiment: as above
In short: as §1

Binder	SPOT peptide array binding signal intensity
VSKLRSPNTPRRLRK	284 ± 140
HPRFVSPRIPSRIVK	502

Target: AgBem1-D1
Experiment: as above
In short: as §1

Binder	SPOT peptide array binding signal intensity
VSKLRSPNTPRRLRK	116 ± 54
HPRFVSPRIPSRIVK	182

Target: AgBzz1-D1
Experiment: as above
In short: as §1

Binder	SPOT peptide array binding signal intensity
VSKLRSPNTPRRLRK	65.5 ± 29
HPRFVSPRIPSRIVK	185

Target: AgBzz1-D2
Experiment: as above
In short: as §1

Binder	SPOT peptide array binding signal intensity
VSKLRSPNTPRRLRK	44.8 ± 5.3
HPRFVSPRIPSRIVK	23.5

Target: AgCyk3
Experiment: as above
In short: as §1

Binder	SPOT peptide array binding signal intensity
VSKLRSPNTPRRLRK	7 ± 0.71
HPRFVSPRIPSRIVK	1

Target: AgFus1
Experiment: as above
In short: as §1

Binder	SPOT peptide array binding signal intensity
VSKLRSPNTPRRLRK	192 ± 110
HPRFVSPRIPSRIVK	239

Target: AgHof1
Experiment: as above
In short: as §1

Binder	SPOT peptide array binding signal intensity
VSKLRSPNTPRRLRK	68 ± 14
HPRFVSPRIPSRIVK	116

Target: AgHse1
Experiment: as above
In short: as §1

Binder	SPOT peptide array binding signal intensity
VSKLRSPNTPRRLRK	352 ± 230
HPRFVSPRIPSRIVK	176

Target: AgLsb1
Experiment: as above
In short: as §1

Binder	SPOT peptide array binding signal intensity
VSKLRSPNTPRRLRK	3.38 ± 4.1
HPRFVSPRIPSRIVK	138

Target: AgLsb4
Experiment: as above
In short: as §1

Binder	SPOT peptide array binding signal intensity
VSKLRSPNTPRRLRK	48.8 ± 16
HPRFVSPRIPSRIVK	28

Target: AgMyo5
Experiment: as above
In short: as §1

Binder	SPOT peptide array binding signal intensity
VSKLRSPNTPRRLRK	2.75 ± 2.5
HPRFVSPRIPSRIVK	11

Target: AgNbp2
Experiment: as above
In short: as §1

Binder	SPOT peptide array binding signal intensity
VSKLRSPNTPRRLRK	84.2 ± 8.8
HPRFVSPRIPSRIVK	390

Target: AgRvs167
Experiment: as above
In short: as §1

Binder	SPOT peptide array binding signal intensity
VSKLRSPNTPRRLRK	9.83 ± 2.1
HPRFVSPRIPSRIVK	12.3

Target: AgSho1
Experiment: as above
In short: as §1

Binder	SPOT peptide array binding signal intensity
VSKLRSPNTPRRLRK	13 ± 2.8
HPRFVSPRIPSRIVK	13

Target: AgSla1-D1-D2
Experiment: as above
In short: as §1

Binder	SPOT peptide array binding signal intensity
VSKLRSPNTPRRLRK	334 ± 170
HPRFVSPRIPSRIVK	62.5

Target: AgSla1-D3
Experiment: as above
In short: as §1

Binder	SPOT peptide array binding signal intensity
VSKLRSPNTPRRLRK	8.88 ± 5.8
HPRFVSPRIPSRIVK	32.5

Target: CaAbp1-D1
Experiment: as above
In short: as §1

Binder	SPOT peptide array binding signal intensity
VSKLRSPNTPRRLRK	897 ± 89
HPRFVSPRIPSRIVK	322

Target: CaAbp1-D2
Experiment: as above
In short: as §1

Binder	SPOT peptide array binding signal intensity
VSKLRSPNTPRRLRK	576 ± 100
HPRFVSPRIPSRIVK	83.5

Target: CaBbc1
Experiment: as above
In short: as §1

Binder	SPOT peptide array binding signal intensity
VSKLRSPNTPRRLRK	863 ± 130
HPRFVSPRIPSRIVK	1520

Target: CaBem1-D1
Experiment: as above
In short: as §1

Binder	SPOT peptide array binding signal intensity
VSKLRSPNTPRRLRK	64 ± 8.5
HPRFVSPRIPSRIVK	226

Target: CaBzz1-D1
Experiment: as above
In short: as §1

Binder	SPOT peptide array binding signal intensity
VSKLRSPNTPRRLRK	156 ± 7.4
HPRFVSPRIPSRIVK	255

Target: CaBzz1-D2
Experiment: as above
In short: as §1

Binder	SPOT peptide array binding signal intensity
VSKLRSPNTPRRLRK	146 ± 120
HPRFVSPRIPSRIVK	149

Target: CaCyk3
Experiment: as above
In short: as §1

Binder	SPOT peptide array binding signal intensity
VSKLRSPNTPRRLRK	47.2 ± 1.1
HPRFVSPRIPSRIVK	17

Target: CaFus1
Experiment: as above
In short: as §1

Binder	SPOT peptide array binding signal intensity
VSKLRSPNTPRRLRK	230 ± 22
HPRFVSPRIPSRIVK	373

Target: CaHof1
Experiment: as above
In short: as §1

Binder	SPOT peptide array binding signal intensity
VSKLRSPNTPRRLRK	0.5 ± 0.71
HPRFVSPRIPSRIVK	2

Target: CaHse1
Experiment: as above
In short: as §1

Binder	SPOT peptide array binding signal intensity
VSKLRSPNTPRRLRK	4.62 ± 3.4
HPRFVSPRIPSRIVK	25

Target: CaLsb1
Experiment: as above
In short: as §1

Binder	SPOT peptide array binding signal intensity
VSKLRSPNTPRRLRK	0.75 ± 0.35
HPRFVSPRIPSRIVK	1

Target: CaLsb4
Experiment: as above
In short: as §1

Binder	SPOT peptide array binding signal intensity
VSKLRSPNTPRRLRK	778 ± 490
HPRFVSPRIPSRIVK	933

Target: CaMyo5
Experiment: as above
In short: as §1

Binder	SPOT peptide array binding signal intensity
VSKLRSPNTPRRLRK	3.38 ± 0.18
HPRFVSPRIPSRIVK	13.8

Target: CaNbp2
Experiment: as above
In short: as §1

Binder	SPOT peptide array binding signal intensity
VSKLRSPNTPRRLRK	166 ± 86

Target: CaRvs167
Experiment: as above
In short: as §1

Binder	SPOT peptide array binding signal intensity
VSKLRSPNTPRRLRK	23.8 ± 10

Target: CaRvs167-3
Experiment: as above
In short: as §1

Binder	SPOT peptide array binding signal intensity
VSKLRSPNTPRRLRK	28.2 ± 2.5

Target: CaSho1
Experiment: as above
In short: as §1

Binder	SPOT peptide array binding signal intensity
VSKLRSPNTPRRLRK	131 ± 3.9

Target: CaSla1-D1-D2
Experiment: as above
In short: as §1

Binder	SPOT peptide array binding signal intensity
VSKLRSPNTPRRLRK	270 ± 140

Target: CaSla1-D3
Experiment: as above
In short: as §1

Binder	SPOT peptide array binding signal intensity
VSKLRSPNTPRRLRK	3.88 ± 0.53

Target: ScAbp1
Experiment: as above
In short: as §1

Binder	SPOT peptide array binding signal intensity
VSKLRSPNTPRRLRK	41 ± 23

Target: ScBbc1
Experiment: as above
In short: as §1

Binder	SPOT peptide array binding signal intensity
VSKLRSPNTPRRLRK	266 ± 81

Target: ScBem1-D1
Experiment: as above
In short: as §1

Binder	SPOT peptide array binding signal intensity
VSKLRSPNTPRRLRK	25.2 ± 17

Target: ScBzz1-D1
Experiment: as above
In short: as §1

Binder	SPOT peptide array binding signal intensity
VSKLRSPNTPRRLRK	23 ± 9.9

Target: ScBzz1-D2
Experiment: as above
In short: as §1

Binder	SPOT peptide array binding signal intensity
VSKLRSPNTPRRLRK	9.25 ± 3.9

Target: ScCyk3
Experiment: as above
In short: as §1

Binder	SPOT peptide array binding signal intensity
VSKLRSPNTPRRLRK	110 ± 25

Target: ScFus1
Experiment: as above
In short: as §1

Binder	SPOT peptide array binding signal intensity
VSKLRSPNTPRRLRK	143 ± 42

Target: ScHof1
Experiment: as above
In short: as §1

Binder	SPOT peptide array binding signal intensity
VSKLRSPNTPRRLRK	≤ 0

Target: ScHse1
Experiment: as above
In short: as §1

Binder	SPOT peptide array binding signal intensity
VSKLRSPNTPRRLRK	701 ± 130

Target: ScLsb1
Experiment: as above
In short: as §1

Binder	SPOT peptide array binding signal intensity
VSKLRSPNTPRRLRK	33.2 ± 7.8

Target: ScLsb2
Experiment: as above
In short: as §1

Binder	SPOT peptide array binding signal intensity
VSKLRSPNTPRRLRK	11.8 ± 1.1

Target: ScLsb3
Experiment: as above
In short: as §1

Binder	SPOT peptide array binding signal intensity
VSKLRSPNTPRRLRK	2420 ± 260

Target: ScLsb4
Experiment: as above
In short: as §1

Binder	SPOT peptide array binding signal intensity
VSKLRSPNTPRRLRK	70.5 ± 9.2

Target: ScMyo3
Experiment: as above
In short: as §1

Binder	SPOT peptide array binding signal intensity
VSKLRSPNTPRRLRK	2.62 ± 2.3

Target: ScMyo5
Experiment: as above
In short: as §1

Binder	SPOT peptide array binding signal intensity
VSKLRSPNTPRRLRK	2.88 ± 1.9

Target: ScNbp2
Experiment: as above
In short: as §1

Binder	SPOT peptide array binding signal intensity
VSKLRSPNTPRRLRK	275 ± 49

Target: ScPex13
Experiment: as above
In short: as §1

Binder	SPOT peptide array binding signal intensity
VSKLRSPNTPRRLRK	8.5 ± 12

Target: ScRvs167
Experiment: as above
In short: as §1

Binder	SPOT peptide array binding signal intensity
VSKLRSPNTPRRLRK	230.2 ± 2.2

Target: ScSho1
Experiment: as above
In short: as §1

Binder	SPOT peptide array binding signal intensity
VSKLRSPNTPRRLRK	258 ± 32

Target: ScSla1-D1-D2
Experiment: as above
In short: as §1

Binder	SPOT peptide array binding signal intensity
VSKLRSPNTPRRLRK	953 ± 160

Target: ScSla1-D3
Experiment: as above
In short: as §1

Binder	SPOT peptide array binding signal intensity
VSKLRSPNTPRRLRK	36.2 ± 41

Target: SpAbp1-D1
Experiment: as above
In short: as §1

Binder	SPOT peptide array binding signal intensity
VSKLRSPNTPRRLRK	384 ± 320

Target: SpBbc1
Experiment: as above
In short: as §1

Binder	SPOT peptide array binding signal intensity
VSKLRSPNTPRRLRK	5.75 ± 1.1

Target: SpBzz1-D1
Experiment: as above
In short: as §1

Binder	SPOT peptide array binding signal intensity
VSKLRSPNTPRRLRK	236 ± 150

Target: SpBzz1-D2
Experiment: as above
In short: as §1

Binder	SPOT peptide array binding signal intensity
VSKLRSPNTPRRLRK	≤ 0

Target: SpCyk3
Experiment: as above
In short: as §1

Binder	SPOT peptide array binding signal intensity
VSKLRSPNTPRRLRK	5.75 ± 4.6

Target: SpHof1
Experiment: as above
In short: as §1

Binder	SPOT peptide array binding signal intensity
VSKLRSPNTPRRLRK	183 ± 6

Target: SpHof1-2
Experiment: as above
In short: as §1

Binder	SPOT peptide array binding signal intensity
VSKLRSPNTPRRLRK	17 ± 8.5

Target: SpHof1-3
Experiment: as above
In short: as §1

Binder	SPOT peptide array binding signal intensity
VSKLRSPNTPRRLRK	319 ± 74

Target: SpHse1
Experiment: as above
In short: as §1

Binder	SPOT peptide array binding signal intensity
VSKLRSPNTPRRLRK	172 ± 74

Target: SpLsb1
Experiment: as above
In short: as §1

Binder	SPOT peptide array binding signal intensity
VSKLRSPNTPRRLRK	33.8 ± 4.6

Target: SpLsb4
Experiment: as above
In short: as §1

Binder	SPOT peptide array binding signal intensity
VSKLRSPNTPRRLRK	2990 ± 950

Target: SpMyo1
Experiment: as above
In short: as §1

Binder	SPOT peptide array binding signal intensity
VSKLRSPNTPRRLRK	3.25 ± 2.5

Target: SpNbp2
Experiment: as above
In short: as §1

Binder	SPOT peptide array binding signal intensity
VSKLRSPNTPRRLRK	109 ± 68

Target: SpPex13
Experiment: as above
In short: as §1

Binder	SPOT peptide array binding signal intensity
VSKLRSPNTPRRLRK	5.5 ± 2.1

Target: SpRvs167
Experiment: as above
In short: as §1

Binder	SPOT peptide array binding signal intensity
VSKLRSPNTPRRLRK	195 ± 91

Target: SpSla1-D1-D2
Experiment: as above
In short: as §1

Binder	SPOT peptide array binding signal intensity
VSKLRSPNTPRRLRK	10.2 ± 3.9

Target: SpSla1-D3
Experiment: as above
In short: as §1

Binder	SPOT peptide array binding signal intensity
VSKLRSPNTPRRLRK	2.5 ± 0.71
